The list is not random: actives were taken first. Their share in the collection is about 3.5%.
FBW7 act: FBW7 E3 ligase activators, primary screen, biochemical, AlphaScreen, human | F-box/WD repeat-containing protein 7 (Homo sapiens), Q969H0 | AlphaScreen FBW7–phospho-cyclin E peptide binding, activator screen | normalized activity (activation), % at 26.1 µM | 650,000 compounds, 0.13% hits | AID 1259310, 2017; in the data active = normalized activity above about 1.9%;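 also: purified mutant Fbw7 with reduced substrate affinity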
Target sequence (Q969H0 whole entry, looked up): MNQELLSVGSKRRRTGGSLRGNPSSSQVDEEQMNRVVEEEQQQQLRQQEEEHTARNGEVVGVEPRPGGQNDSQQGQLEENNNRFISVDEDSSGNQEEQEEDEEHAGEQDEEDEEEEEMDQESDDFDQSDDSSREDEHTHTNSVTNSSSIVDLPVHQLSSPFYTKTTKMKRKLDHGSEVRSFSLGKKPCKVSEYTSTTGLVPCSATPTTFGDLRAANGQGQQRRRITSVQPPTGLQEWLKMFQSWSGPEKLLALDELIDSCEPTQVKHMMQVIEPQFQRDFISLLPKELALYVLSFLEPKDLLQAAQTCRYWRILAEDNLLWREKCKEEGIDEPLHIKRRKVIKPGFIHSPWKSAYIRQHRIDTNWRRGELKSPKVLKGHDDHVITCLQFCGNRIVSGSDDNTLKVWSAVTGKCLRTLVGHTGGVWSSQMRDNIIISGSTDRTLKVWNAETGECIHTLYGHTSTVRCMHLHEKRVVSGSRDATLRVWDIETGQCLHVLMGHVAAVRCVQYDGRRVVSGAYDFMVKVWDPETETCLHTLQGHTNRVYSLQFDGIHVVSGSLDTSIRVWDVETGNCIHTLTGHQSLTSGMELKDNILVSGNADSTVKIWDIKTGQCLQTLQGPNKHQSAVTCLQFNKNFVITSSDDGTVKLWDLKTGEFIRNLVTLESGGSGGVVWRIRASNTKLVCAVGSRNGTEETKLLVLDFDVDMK
TEAD-YAP inh: TEAD-YAP interaction inhibition, primary screen, TEAD-YAP interaction inhibitor project, luminescence, HEK-TIYL cells; inhibition, % at 9.12 µM; TEAD-Gal4/YAP UAS-luciferase luminescence; AID 1259422, 2018; 640,000 compounds, 1.4% hits; in the data active = inhibition above about 32%
MITF inh: MITF inhibitors, primary screen, biochemical, AlphaScreen, human; Microphthalmia-associated transcription factor (Homo sapiens), O75030; AlphaScreen MITF homodimerization, bead proximity signal; inhibition, % at 2.6 µM; 650,000 compounds, 0.91% hits; in the data active = inhibition above about 50%
GPR151 activ: activators of human GPR151, primary screen, cell-based, PathHunter beta-arrestin, luminescence; G-protein coupled receptor 151 (Homo sapiens), Q8TDV0; PathHunter beta-arrestin GPR151 cells; activation, % at 11.2 µM; 650,000 compounds, 1% hits; AID 1508602, 2020; in the data active = activation above about 4.9%
A number is an active result; n = inactive.

SMILES	FBW7 act	TEAD-YAP inh	MITF inh	GPR151 activ
O=C(O)C1CCCCC1c1nc2ccccc2s1 (stereo not drawn)	n	n	n	n
O=C(N/N=C/c1ccc([N+](=O)[O-])cc1)c1cccc(O)c1	n	40	n	n
c1ccc(-n2cnc3c(NCCN4CCOCC4)nc(Nc4ccc(N5CCOCC5)cc4)nc32)cc1	n	59	n	n
O=C(CNCCN1CCOCC1)Nc1ccc(N2CCCCCC2)cc1	n	n	n	n
COc1ccc(/C=N/NC(=O)c2cc(-c3cccc(OC)c3)n[nH]2)cc1	n	n	n	n
O=C(CN1C(=O)C2C3C=CC(C3)C2C1=O)NCc1ccccc1 (stereo not drawn)	n	n	n	n
COc1ccc(CN2CCN(Cc3ccc4c(c3)OCO4)CC2)cc1C	n	n	n	n
CCCOc1ccccc1C1C2=C(CCCC2=O)N(C)C2=C1C(=O)CCC2	3.0	n	n	n
O=C(NNC(=S)NCc1ccco1)c1cccc(S(=O)(=O)N2CCOCC2)c1	n	n	n	n
COc1cc(/C=C2\C(=O)N(c3ccc(Cl)cc3)N=C2C)ccc1O	n	n	n	n
c1cc2[nH]snc2c2nc(C3CC3)nc12	n	38	n	n
CC(C)n1cnc2c(NCc3nc4ccccc4[nH]3)nc(N3CCCC3CO)nc21 (stereo not drawn)	n	71.9	n	n
NC(=O)c1ccc(-c2nc(NCCOc3ccccc3)c3ncn(CCN4CCCC4=O)c3n2)cc1	n	n	n	n
Cc1ccnc(SCc2cc(=O)c(OC(=O)C(C)(C)Oc3ccc(Cl)cc3)co2)n1	n	n	n	n
CCOc1ccccc1/C=N\NC(=O)c1cccnc1	n	n	n	n
COCCn1c(=O)n(CC(=O)N2CCCCC2)c2cccnc21	n	n	n	n
CC(=O)N(C1=C(N2CCCCC2)C(=O)c2ccccc2C1=O)c1ccccc1C	n	36.4	n	n
O=C(/C=C/c1ccc(O)c(O)c1)OC(Cc1ccc(O)c(O)c1)C(=O)O (stereo not drawn)	n	n	88.5	n
CCOC(=O)c1cc2c(=O)n3ccccc3nc2n(CCOC)c1=NC(=O)C(C)(C)C	n	n	n	n
CCNc1ccc(C(=O)NN)cc1[N+](=O)[O-]	n	35	n	n
CCNc1nc(Nc2ccccc2)c2cnn(C)c2n1	n	n	n	n
O=C(Nc1ccc(S(=O)(=O)N2CCOCC2)cc1)Nc1ccc(F)c(Cl)c1	n	n	n	n
COc1ccccc1NC1=C(Cl)C(=O)OC1OC(=O)c1ccccc1 (stereo not drawn)	n	n	n	n
C=CCn1c(-c2ccc(C)cc2)csc1=Nc1ccc(NC(C)=O)cc1	n	50	n	n
COc1cccc(-c2nnc3n2N=C(c2ccc(Br)cc2)CS3)c1	n	n	n	n
SMILES	FBW7 act	TEAD-YAP inh	MITF inh	GPR151 activ
CC1=C(C(=O)Nc2ccc(Cl)cc2)C(c2ccc(C)cc2)NC(=O)N1 (stereo not drawn)	n	n	n	n
Cc1cc(NC(=O)CSc2nc3ccccc3c(=O)n2CCCC(=O)N2CCCC2)n[nH]1	n	53.6	n	n
COc1cc(C(=O)Nc2ccccc2C(=O)NCCc2ccccc2)cc(OC)c1OC	n	39	n	n
O=Cc1cccc2c1sc1ccccc12	n	n	n	n
CCN(CC)c1ccc(NC(=S)Nc2ccc(S(N)(=O)=O)cc2)cc1	n	n	74	n
COc1cc(C(=O)Nc2ccccc2C(=O)Nc2ccccc2)cc(OC)c1OC	n	53	n	n
Cn1c(Nc2nc(NCc3nc4ccccc4[nH]3)c3ncn(C4CCCCC4)c3n2)nc2ccccc21	n	33.6	n	n
N#Cc1cc([N+](=O)[O-])ccc1NCCc1ccc(Cl)cc1	n	n	n	n
COc1cc(Cl)c(C)cc1NC(=O)COC(=O)c1ccc(NC(N)=O)cc1	n	n	n	n
CCN(CC)C(=O)c1ccc2nc(NC(=O)c3cccs3)sc2c1	n	88	n	n
CCOC(=O)c1c(NC(=O)COc2ccc(-c3ccccc3)cc2)sc(C)c1C	n	n	n	n
Cc1ccc(OCC(=O)Nc2cc(-c3nc4cc(C(C)C)ccc4o3)ccc2Cl)cc1	n	n	n	n
CCCOC(=O)c1c(NC(=O)/C=C/C(=O)O)sc2c1CCCCC2	n	n	n	n
COc1ccc(CCNc2nc(Nc3ccncc3)nc3c2ncn3-c2ccsc2)cc1	n	42.5	n	n
C=CCNc1nc2c(c(=O)n(C)c(=O)n2C)n1Cc1ccccc1	n	34.5	n	n
CCc1cc2c(=O)c(-c3ccccn3)coc2cc1OC(C)=O	n	n	n	n
CCOc1ccc(-n2c(-c3ccccc3)c[n+]3c2CCC3)cc1	n	49	n	n
COc1ccccc1NC(=O)Cn1c(C)nc2ccccc21	n	35	n	n
COc1ccc(NS(=O)(=O)c2ccc3c(c2)OC(C)CN3C(C)=O)cc1OC (stereo not drawn)	n	40	n	n
O=C(CSc1cc(N2CCCC2)ncn1)c1ccccc1	n	76	n	n
O=C(N/N=C/c1ccc([N+](=O)[O-])o1)c1cccs1	n	n	n	n
c1cc(-c2ccnc(Nc3ccc(-n4cnnc4)cc3)n2)cc(N2CCOCC2)c1	n	44.6	n	n
O=C(N/N=C/c1cc([N+](=O)[O-])ccc1O)N/N=C/c1cc([N+](=O)[O-])ccc1O	n	n	n	n
CC(=O)c1ccc(N=Nc2ccc3nonc3c2N)cc1	n	49.9	n	n
COc1cc(C(=O)N/N=C(\C)c2ccco2)cc(OC)c1OC	n	53	n	n
SMILES	FBW7 act	TEAD-YAP inh	MITF inh	GPR151 activ
Cc1ccc(C(Nc2ccc(Br)cn2)n2nc(C)c(Cl)c2C)o1 (stereo not drawn)	n	n	n	n
CCOc1ccc(-n2c(=O)[nH]cc(C(=O)Nc3ccc(Br)cc3)c2=O)cc1	n	n	n	n
O=[N+]([O-])c1ccc(S(=O)(=O)N2CCN(C3CCCCCC3)CC2)cc1	n	n	n	n
Cc1ccc(S(=O)(=O)N2CCCCC2CC(=O)Nc2nccs2)cc1 (stereo not drawn)	n	n	n	n
CCCn1c(N2CCN(CC(=O)Nc3ccc(C(C)=O)cc3)CC2)nc2ccccc21	n	n	n	n
COc1cccc(C2=Nn3c(nnc3-c3ccccc3O)SC2)c1	n	n	n	n
CCCN(CCC)C(=O)c1cc(Cl)ccc1OC	n	n	n	n
Cc1cc(/C=C2\C(=O)NC(=O)N(c3ccc(F)cc3)C2=O)c(C)n1C1CC1	n	n	n	n

Screening data: PubChem BioAssay, The Scripps Research Institute Molecular Screening Center
